GLP1R inv ag: qHTS of GLP-1 Receptor Inverse Agonists (Inhibition Mode) | 1.6% of 410,000 active | Potency, µM (doses to about 38.3 µM), for the others: at the highest dose activity change, negative = inhibition, hits mostly inhibitors | Glucagon-like peptide 1 receptor (Homo sapiens), P43220 | AID 624417, 2012 | HEK293 GLP-1R CRE-luciferase, luminescence, 24 h; GLP-1R form is constitutively active; further: on the % scale 0 is the no-effect control and ±100 the full control effect; nearly all actives have a fitted effect of over 55% in size
Target sequence (P43220 whole entry, looked up): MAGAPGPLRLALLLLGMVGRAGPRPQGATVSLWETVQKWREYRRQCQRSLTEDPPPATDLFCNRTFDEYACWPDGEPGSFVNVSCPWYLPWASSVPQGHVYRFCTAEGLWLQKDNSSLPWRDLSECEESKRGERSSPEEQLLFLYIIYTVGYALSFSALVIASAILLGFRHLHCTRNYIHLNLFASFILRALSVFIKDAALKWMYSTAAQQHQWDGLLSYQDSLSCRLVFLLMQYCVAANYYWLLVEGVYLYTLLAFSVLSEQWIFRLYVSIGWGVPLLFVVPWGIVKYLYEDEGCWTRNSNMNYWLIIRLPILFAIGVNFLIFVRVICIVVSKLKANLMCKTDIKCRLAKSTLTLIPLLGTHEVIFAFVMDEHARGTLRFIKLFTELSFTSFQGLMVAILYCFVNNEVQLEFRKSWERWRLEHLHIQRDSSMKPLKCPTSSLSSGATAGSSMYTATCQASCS
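GLP-1R inverse agonism mode: basal reporter luminescence in engineered HEK293 cells measured after one day of compound exposure at 37 deg C, with a 12 min room-temperature detection step.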
RGS4 inh: Inhibitors of Regulator of G Protein Signaling (RGS) 4: qHTS. Transcreener GDP fluorescence polarization, RGS4-accelerated GTP hydrolysis. Potency, µM (doses to about 114 µM), for inactives: top-dose activity change, negative = inhibition, usual class: inhibitors. 0.039% of 390,000 active. AID 504845, 2011; further: on the % scale 0 is the no-effect control and ±100 the full control effect; nearly all actives have a fitted effect of over 75% in size
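MLSMR compounds (23 nl, pin-transferred) preincubated 10 min at room temperature with a 500nM (2x) first reagent, then RGS4 at 900nM (2x) plus Transcreener GDP mix added; fluorescence polarization (620/688 nm) read before and after 90 min at 30 °C.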
KAT2A inh: qHTS Assay for Inhibitors of GCN5L2. Histone acetyltransferase KAT2A (Homo sapiens), Q92830. GCN5L2 HAT assay, ThioGlo1 CoA-SH fluorescence. Potency, µM (series often up to 58.9 µM), for the others: at the highest dose activity change, negative = inhibition, usual class: inhibitors. 0.21% of 390,000 active. AID 504327, 2011; further: on the % scale 0 is the no-effect control and ±100 the full control effect
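Compounds, pin-transferred from DMSO stocks, meet 20nM GCN5L2 for 15 min before the reaction begins with H3(1-25) peptide (75uM) and acetyl-CoA (70uM). Thiol-reactive ThioGlo1 reports CoA release over 20 min at room temperature.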
GLP-1R agonist: qHTS of GLP-1 Receptor Agonists | Glucagon-like peptide 1 receptor (Homo sapiens), P43220 | HEK293 GLP-1R CRE-luciferase, luminescence, 4-6 h; cells express a hypersensitive GLP-1R form | Potency, µM (titrated, usually from 45.6 µM), for the others: top-dose activation, hits mostly activators | 0.007% of 380,000 active | AID 624172, 2012; further: % of control where 0% means no effect
HEK293 tox: qHTS of GLP-1 Receptor Inverse Agonists: Cytotox Screen | HEK293 cAMP-luciferase reporter cells, luminescence, 24 h | Potency, µM (doses to about 38.3 µM), without a hit: top-dose activity change, negative = inhibition, hits mostly inhibitors | 0.13% of 410,000 active;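 further: loss of luciferase light is scored as toxicity; on the % scale 0 is the no-effect control and ±100 the full control effect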
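A 23 nL compound transfer followed 12 hours of cell culture at 37 deg C; exposure then lasted 24 hr. Luciferase assay detection reagent was dispensed and plates read for luminescence after a 12 min room-temperature wait.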
PTHR1 ag: qHTS for PTHR1 Agonists: Primary Screen | Potency, µM (titrated, usually from 115 µM), for inactives: at the highest dose activation, hits mostly activators | Parathyroid hormone/parathyroid hormone-related peptide receptor (Homo sapiens), Q03431 | 0.075% of 410,000 active | AID 743266, 2014 | HEK293 GP2 PTHR1 cells, GloSensor cAMP luminescence, 1 h; further: nearly all actives have a fitted effect of over 55% in size
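HEK-293-derived GP2 cells expressing PTHR1 and a GloSensor cAMP reporter, 3,000/well, plated overnight, given luciferin plus IBMX (each 0.5 mM as added) for 1 h at 37 °C, then compound for 1 h at 37 °C. Luminescence was read after 15 min at room temperature.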
* = called active by the depositor; [ ] = another dose, or the depositor's remark. Most compounds without a hit are left out; they make up all but 1.8% or so of the library. The call rests on the fitted dose curve; in most records, active means well fitted curve in the direction sought with a large enough effect; inconclusive means small, poorly fitted or top-dose-only effect, or another doubt; inactive means no such curve, though single readings can be large; an effect the other way counts as inactive or inconclusive. Potency means the concentration at half of the fitted maximal effect.

CCc1nnc(SCc2ccc(OC)cc2)c2cc3sc(C)cc3n12 was read as GLP1R inv ag 0.9%, RGS4 inh -4.6%, KAT2A inh -4.7%, HEK293 tox 10.8% and PTHR1 ag -1.4%.
CN(C)c1ccc(NC(=O)Cn2c(SCc3ccc(F)cc3)nc3ccncc32)cc1 was read as GLP1R inv ag -17.5%, RGS4 inh -9.2%, KAT2A inh -13.5%, HEK293 tox -16.0% and PTHR1 ag 21.4%.
For COc1ccc(-c2cccc(NC(=O)c3cccs3)c2)nn1 the results were GLP1R inv ag -11.4%, RGS4 inh 7.3%, KAT2A inh -0.5%, GLP-1R agonist 11.8%, HEK293 tox 1.6% and PTHR1 ag inactive.
Screening O=C(O)c1cccc(N2C(=O)/C(=C/c3ccc(SCc4ccc(Cl)cc4)o3)SC2=S)c1 returned GLP1R inv ag -7.6%, RGS4 inh -42.1%, KAT2A inh 22.4µM*, GLP-1R agonist -0.2%, HEK293 tox 0.5% and PTHR1 ag -26.0%.
For C=CCNC(=S)Nc1cc(C)ccn1 the results were GLP1R inv ag 10µM*, RGS4 inh -27.6%, KAT2A inh -1.0%, GLP-1R agonist 6.0%, HEK293 tox inconclusive and PTHR1 ag -6.5%.
COc1cc(OC)cc(-c2oc(=O)c3cc(OC)c(OC)cc3c2/C=C/c2ccc(F)cc2)c1 was read as GLP1R inv ag 4.4%, RGS4 inh -21.4%, KAT2A inh -10.3%, GLP-1R agonist -0.1%, HEK293 tox 1.4% and PTHR1 ag -57.5%.
`O=C(CN1C(=O)NC(c2ccccc2)(c2ccccc2)C1=O)N1CCN(c2ccc(F)cc2)CC1` gave GLP1R inv ag 7.94µM*, RGS4 inh -16.3%, KAT2A inh -10.6%, GLP-1R agonist 0.3%, HEK293 tox inconclusive and PTHR1 ag inactive.
O=C(NCCc1nc2ccccc2n1CCCOc1ccccc1)C1CCCCC1 was read as RGS4 inh 8.9%.
`COC(=O)c1c(C(=O)OC)c2cccc3cc(-c4ccccc4)c4ccc1c4n32` gave GLP1R inv ag 11.0%, RGS4 inh -34.7%, KAT2A inh -11.2%, GLP-1R agonist 4.6%, HEK293 tox -9.6% and PTHR1 ag 10.1%[57.5 µM].
Cc1ccccc1CN1CCN(C(=O)c2cccc3ccccc23)CC1 was read as GLP1R inv ag 10µM*, RGS4 inh -0.4%, KAT2A inh -1.9%, GLP-1R agonist 1.8%, HEK293 tox -6.8% and PTHR1 ag -13.2%.
Screening CC1CCCC(C)N1C(=O)c1ccccc1Nc1ccc(SC(F)F)cc1 (stereo not given) returned GLP1R inv ag 5.62µM*, RGS4 inh -23.5%, KAT2A inh -6.7%, GLP-1R agonist 1.0%, HEK293 tox -16.2% and PTHR1 ag -12.8%.
Screening C/C(=N\NC(N)=S)c1ccc2c(c1)OCCO2 returned GLP1R inv ag inconclusive, RGS4 inh -15.2%, KAT2A inh -2.1%, GLP-1R agonist 16.4%, HEK293 tox -100.8% and PTHR1 ag inactive.
`COc1ccc(CC(=O)NCc2cccc(Cl)c2)cc1S(=O)(=O)N1CCOCC1` gave GLP1R inv ag -8.7%, GLP-1R agonist -4.8%, HEK293 tox -1.7% and PTHR1 ag inactive.
Screening CCOC(=O)c1cccc(Nc2ccc3cc(S(=O)(=O)N4CCCCC4)ccc3n2)c1 returned GLP1R inv ag inconclusive, RGS4 inh 8.9%, KAT2A inh -18.0%, HEK293 tox -26.3% and PTHR1 ag -1.9%.
COc1ccc(-c2nc(CSCC(=O)N3CCN(c4cccc(C)c4C)CC3)c(C)o2)cc1OC was read as GLP1R inv ag 10µM*, RGS4 inh -20.1%, KAT2A inh -11.8%, HEK293 tox -14.1% and PTHR1 ag inactive.

Screening results as filed in PubChem.
